Results published in the supplement of paper PMC7411054.
Counter-ions that a name gives are not always drawn.

Tested on: HepG2-TUBA1B-RELA
Experiment: phenotypically active (imaging signature differs from DMSO and reproducible) at any of 0.3-9 uM (binary (1 = active, 0 = inactive)); higher = active
Settings: treatment time: 24 h
Outline: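 The reporter lines, fifteen in total and built by gene editing in A549, HepG2 and WPMY1 cells, used BFP for segmentation alongside GFP and RFP/FusionRed markers. Each was treated at 0.3, 1, 3 or 9 µM for 24 h in four wells and then imaged live, with live-cell features normalised to solvent control wells. Deviation meant ≥3 of 4 wells beyond the 95th percentile of control Euclidean distances; reproducibility meant a median replicate Pearson correlation above the 95th percentile of non-replicates. Only conditions meeting both were scored as phenotypically active.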

Phenotypically active, active:
Nc1nc(Cl)nc2c1ncn2[C@@H]1O[C@H](CO)[C@@H](O)[C@@H]1F [clofarabine] 1, Cc1nc(Nc2ncc(C(=O)Nc3c(C)cccc3Cl)s2)cc(N2CCN(CCO)CC2)n1 [dasatinib] 1, O=C(NCc1cccc(O)c1)Nc1nc(-c2ccncc2)cs1 [RKI 1447 dihydrochloride] 1, CC(C)n1nc(-c2cc3cc(O)ccc3[nH]2)c2c(N)ncnc21 1, COc1ccc(-c2ccc3ncc4c(c3c2)n(-c2ccc(N3CCNCC3)c(C(F)(F)F)c2)c(=O)n4C)cn1 1, CC(C)(C)c1cnc(CSc2cnc(NC(=O)C3CCNCC3)s2)o1 1, O=C(O)c1ccc(Nc2ncc3c(n2)-c2ccc(Cl)cc2C(c2c(F)cccc2F)=NC3)cc1 1, COc1ccc(S(=O)(=O)N(C(C)=O)c2ccccc2/C=C/c2cc[n+]([O-])cc2)cc1 1, CC(C)(C)Nc1nc(Nc2ccc(C(N)=O)cc2)cc(N)c1C#N 1, Nc1cccc(-c2cc3c(Oc4cccc(O)c4)ncnc3[nH]2)c1 1, c1ccc2c(c1)Cc1c(Nc3ccc4c(c3)OCCO4)n[nH]c1-2 1, Cc1c(NC(=O)OC[C@@H]2COCCN2)cn2ncnc(Nc3ccc4c(cnn4Cc4cccc(F)c4)c3)c12 1, CCC(=O)N1CCN(c2ccc(-n3c(=O)ccc4cnc5ccc(-c6cnc7ccccc7c6)cc5c43)cc2C(F)(F)F)CC1 [Torin 1] 1, COc1c(Nc2cc(C)[nH]n2)nc(Sc2ccc(S(=O)(=O)Cc3cccc([N+](=O)[O-])c3F)cc2F)nc1N1CCOCC1 [Centrinone] 1, COc1cc2c(NC3CCN(C(C)C)CC3)nc(N3CCC(F)(F)CC3)nc2cc1OCCCN1CCCC1 1, CC(=O)c1c(C)c2cnc(Nc3ccc(N4CCNCC4)cn3)nc2n(C2CCCC2)c1=O 1, CN1c2ccccc2C(=O)N2CCc3c([nH]c4ccccc34)[C@H]21 [Evodiamine] 1, CO[C@H]1C=CC=C(C)C(=O)NC2=CC(=O)C(NCCN(C)C)=C(C[C@@H](C)C[C@H](OC)[C@H](O)[C@@H](C)C=C(C)[C@@H]1OC(N)=O)C2=O [17-DMAG hydrochloride] 1, Cc1noc(C)c1-c1cc(O)cc(C(O)c2ccccc2)c1 (centres undefined) 1, O=C(Nc1ccc(-c2ccnc(Nc3ccc(N4CCOCC4)cc3)n2)cc1)[C@@H]1CCCN1 1, NC1(C(=O)N[C@@H](CCO)c2ccc(Cl)cc2)CCN(c2ncnc3[nH]ccc23)CC1 1, NC(=O)Nc1cc(-c2cccc(F)c2)sc1C(=O)N[C@H]1CCCNC1 [AZD 7762 hydrochloride] 1, COc1cc2nc(-c3cc(F)ccc3O)nc(N[C@@H]3CNC[C@H]3C(C)(C)O)c2cc1OC 1, Cc1c[nH]c2nccc(Oc3c(F)cc(Nc4cc(Cl)nc(N)n4)cc3F)c12 1, C[C@H]1[C@H]2CC[C@H]3[C@@H]4CC=C5C[C@@H](N(C)C)CC[C@]5(C)[C@H]4CC[C@]23CN1C [Conessine] 1, CON(C)C(=O)N1N=C(c2cc(F)ccc2F)S[C@@]1(CCCN)c1ccccc1 [ARRY 520 trifluoroacetate] 1, CC[C@H](CO)Nc1nc(NCc2ccc(-c3ccccn3)cc2)c2ncn(C(C)C)c2n1 1, Oc1cccc(-c2nc(N3CCOCC3)c3oc4ncccc4c3n2)c1 [PI 103 hydrochloride] 1, COc1cc(/C=C/c2ccc(OC)cc2OC)cc(OC)c1 1, COc1cc2c(cc1-c1c(C)noc1C)ncc1[nH]c(=O)n([C@H](C)c3ccccn3)c12 [I-BET 151 dihydrochloride] 1, COc1cccc(-c2cc(F)ccc2[C@H]2Cc3nc(N)nc(C)c3C(=O)N2)n1 1, COc1cc(C(=O)NC2CCN(C)CC2)c(F)cc1Nc1ncc2c(n1)N(C1CCCC1)CC(F)(F)C(=O)N2C [TAK 960 hydrochloride] 1, CC[C@]1(O)C[C@@H]2CN(CCc3c([nH]c4ccccc34)[C@@](C(=O)OC)(c3cc4c(cc3OC)N(C=O)[C@H]3[C@@](O)(C(=O)OC)[C@H](OC(C)=O)[C@]5(CC)C=CCN6CC[C@]43[C@@H]65)C2)C1 [vincristine] 1, OC[C@H]1O[C@@H](n2cnc3c(NCc4ccco4)ncnc32)[C@H](O)[C@@H]1O [Kinetin riboside] 1, N#Cc1c(C2CCNCC2)cc(-c2c(O)cccc2OCC2CC2)nc1N 1, C=CC(=O)Nc1cccc(Nc2nc(Nc3ccc(OCCOC)cc3)ncc2F)c1 1, COc1cc(N2CCC(N3CCN(C)CC3)CC2)ccc1Nc1ncnc(Nc2ccccc2S(=O)(=O)C(C)C)n1 1, Fc1ccccc1CNCc1ccc(-c2ccnc3[nH]ccc23)cc1 [OXA 06 dihydrochloride] 1, C[C@H]1COCCN1c1cc(C2(S(=O)(=O)C3CC3)CC2)nc(-c2ccc(NC(=S)NCCO)cc2)n1 1
